Experimental data published in the supplement of paper PMC12645437, “Orthogonal IMiD-Degron Pairs Induce Selective Protein Degradation in Cells” (ACS Chemical Biology, 2025).
Over roughly 8,300 sequences, “log2 fold change of degron read counts, EGFP-low vs EGFP+ sorted cells (limma voom), compound-induced degradation” has its median near -1.1; the highest 2% begin near 3.2. The full list was thinned out, with the highest values kept by preference.

T1: CRBN, Q96SW2
T1 chain: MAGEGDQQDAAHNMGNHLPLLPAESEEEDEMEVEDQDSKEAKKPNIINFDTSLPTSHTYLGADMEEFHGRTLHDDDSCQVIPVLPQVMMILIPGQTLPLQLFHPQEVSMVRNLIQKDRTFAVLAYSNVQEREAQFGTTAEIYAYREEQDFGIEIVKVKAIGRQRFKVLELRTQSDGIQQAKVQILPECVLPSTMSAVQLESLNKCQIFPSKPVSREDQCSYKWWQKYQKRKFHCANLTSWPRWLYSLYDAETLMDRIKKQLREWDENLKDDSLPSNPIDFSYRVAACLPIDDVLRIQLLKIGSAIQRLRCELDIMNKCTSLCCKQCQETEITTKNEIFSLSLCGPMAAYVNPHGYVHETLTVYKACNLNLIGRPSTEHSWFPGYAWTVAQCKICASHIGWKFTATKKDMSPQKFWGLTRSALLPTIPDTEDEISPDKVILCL


Molecular target: T1, CRBN, Q96SW2
Test: log2 fold change of degron read counts, EGFP-low vs EGFP+ sorted cells (limma voom), compound-induced degradation; higher = more compound-induced degradation of the degron-EGFP fusion; degrons are variants of IKZF1/3 zinc finger 2; compound dose not given here
Details: Jurkat, 18 h
Procedure: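 Pooled library of 8380 IKZF3 ZF2 degron mutants (positions 146-167 varied within the IKZF3 130-189 degron; only the varied core is printed, flanks not printed) fused to EGFP with IRES-mCherry, lentivirally expressed in Jurkat cells. mCherry+ cells were treated with one IMiD compound for 18 h (dose not stated) and FACS-sorted into EGFP-low and EGFP+ populations. Degron sequences were counted by NGS, and log2FC (EGFP-low vs EGFP+) was estimated by limma voom over 3 biological replicates.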

[1] = compound: compound 19 (5-tert-butyl-thalidomide)
[2] = compound: compound 22 (5-morpholino-thalidomide)
[3] = compound: compound 33 (diphenyl IMiD analogue)
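Further: pooled lentiviral library of zinc finger degron-EGFP fusions in mCherry-positive Jurkat cells, FACS-sorted after compound exposure, with degron abundance counted by next-generation sequencing.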

Sequence | log2 fold change of degron read counts [1] | log2 fold change of degron read counts [2] | log2 fold change of degron read counts [3] | log2 fold change of degron read counts (compound: thalidomide)
FWCPICGHQFTQKGNLLRHIKL [46F_47W_49P_50I_52G_53H_54Q_55F_67L_, Q9UKT9] | -1.19 | 0.164 | -0.157 | -0.942
FHCNVCGALFTQKGNLLRHIKL [46F_47H_49N_50V_52G_53A_54L_55F_67L_, Q9UKT9] | -1.06 | -1.21 | -0.823 | -1.55
LTCEICGFDCTQKGNLLRHIKL [46L_47T_49E_50I_52G_53F_54D_55C_67L_, Q9UKT9] | -3.24 | -2.7 | -2.79 | -2.46
LLCNQCGFACTQKGNLLRHIKL [46L_47L_49N_50Q_52G_53F_54A_55C_67L_, Q9UKT9] | -2.26 | -2.6 | -2.27 | -1.53
FVCNQCGATFTQKGNLLRHIKL [46F_47V_49N_50Q_52G_53A_54T_55F_67L_, Q9UKT9] | -2.74 | -1.56 | -1.1 | -1.67
FMCEQCGAYFTQKGNLLRHIKL [46F_47M_49E_50Q_52G_53A_54Y_55F_67L_, Q9UKT9] | -2.39 | -2.36 | -0.295 | -2.25
LTCEICGFICTQKGNLLRHIKL [46L_47T_49E_50I_52G_53F_54I_55C_67L_, Q9UKT9] | -0.462 | -0.661 | 0.241 | 1.1
FKCDVCGAPFTQKGNLLRHIKL [46F_47K_49D_50V_52G_53A_54P_55F_67L_, Q9UKT9] | -0.146 | -0.607 | -2.1 | 0.295
FGCDVCGARFTQKGNLLRHIKL [46F_47G_49D_50V_52G_53A_54R_55F_67L_, Q9UKT9] | 1.49 | -0.377 | -1.65 | -0.568
FVCDVCGARFTQKGNLLRHIKL [46F_47V_49D_50V_52G_53A_54R_55F_67L_, Q9UKT9] | -0.856 | 0.623 | -0.882 | 0.963
FDCDVCGARFTQKGNLLRHIKL [46F_47D_49D_50V_52G_53A_54R_55F_67L_, Q9UKT9] | 0.864 | -0.479 | -1.77 | -0.643
FYCDVCGARFTQKGNLLRHIKL [46F_47Y_49D_50V_52G_53A_54R_55F_67L_, Q9UKT9] | 3.21 | 3.28 | 0.5 | -0.569
FWCDVCGARFTQKGNLLRHIKL [46F_47W_49D_50V_52G_53A_54R_55F_67L_, Q9UKT9] | 2.89 | 3.6 | 0.211 | 0.033
FMCDVCGARFTQKGNLLRHIKL [46F_47M_49D_50V_52G_53A_54R_55F_67L_, Q9UKT9] | -1.48 | -1.88 | 0.0127 | -0.773
FFCDVCGARFTQKGNLLRHIKL [46F_47F_49D_50V_52G_53A_54R_55F_67L_, Q9UKT9] | 3.5 | 3.15 | 0.549 | -0.102
FLCDVCGARFTQKGNLLRHIKL [46F_47L_49D_50V_52G_53A_54R_55F_67L_, Q9UKT9] | -1.59 | -2.29 | -1.43 | -0.242
FHCDVCGARFTQKGNLLRHIKL [46F_47H_49D_50V_52G_53A_54R_55F_67L_, Q9UKT9] | 0.448 | 0.585 | -1.42 | -1.6
FCCDQCGAVFTQKGNLLRHIKL [46F_47C_49D_50Q_52G_53A_54V_55F_67L_, Q9UKT9] | -2.49 | -1.9 | -0.705 | -2.14
FECDVCGAHFTQKGNLLRHIKL [46F_47E_49D_50V_52G_53A_54H_55F_67L_, Q9UKT9] | -2.74 | -4.09 | -1.55 | -1.76
